About 13,000 (27%) of roughly 48,000 compounds showed an effect of 50% or more. This is one part of the list.
tested on: Wolbachia pipientis; assay: Anti-Wolbachia Cell-Based Screen; type: functional; design: scale not given: in the data most compounds retested in dose-response had high values; conditions: 5 µM

SMILES	Percent Effect [%]
c1ncn(CC2CCCCN2Cc2csc(C3CCCC3)n2)n1 (stereo not drawn)	3.175
Clc1cccc(N2CCC(NCc3ncc[nH]3)C2)c1 (stereo not drawn)	-6.784
CCN1CCN(Cc2coc(-c3cccc(F)c3)n2)CC1	3.559
O=C(NCCNCc1cccc2c1OCCCO2)C1CCCC1	-19.03
CN(C)C(=O)N1CCN(CCCOc2ccccc2)[C@H]2CS(=O)(=O)C[C@H]21	-34.84
Nc1ccc(C(=O)N2CCC(Oc3cccc(C(F)(F)F)c3)CC2)cn1	-4.227
CC(C)c1nnc(NC(=O)CCc2cc(F)ccc2F)[nH]1	-72.05
Cn1cc(C(=O)N2CCCC(n3cccn3)C2)c2ccccc21 (stereo not drawn)	-10.45
Fc1cccc(C(NCc2ncc[nH]2)c2ccccc2)c1 (stereo not drawn)	-7.792
COc1cc(C(=O)NC2COc3ccccc3C2)ccc1OCC(N)=O (stereo not drawn)	16.72
CC(C)(C)c1c[nH]c([C@@H]2COCCN2C2CCOCC2)n1	1.318
COc1c(C2CCCN2c2ncnc3c2cnn3C)c(C)nn1C (stereo not drawn)	-11.95
O=C1CN(C(=O)c2ccc(Cl)cc2)CC(O)CN1Cc1cccs1 (stereo not drawn)	98.52
CCc1ccsc1C(=O)N1CCCC(c2noc(C)n2)C1 (stereo not drawn)	-6.826
FC(F)(F)Cn1nnnc1SCCN1CCCCC1	-6.458
CC1c2ncc(COCC3CCOCC3)n2CCN1Cc1cccnc1.O=C(O)C(F)(F)F.O=C(O)C(F)(F)F (stereo not drawn)	-7.39
CCC(C)N(Cc1sccc1C)C(=O)c1ccc2cccnc2n1 (stereo not drawn)	114.4
Cc1ccc(-c2noc([C@H](N)CC(C)C)n2)nn1	0.7851
Cc1nc(CN2CCCC(N(C)CC(=O)Nc3cccnc3)C2)no1 (stereo not drawn)	13.61
CCC(C)NC(=O)CN1CCC2(CC1)OCCO2 (stereo not drawn)	3.422
CC(C)n1c(=O)c2sccc2n(CC(=O)Nc2ccccc2)c1=O	126.1
O=C(O)C(F)(F)F.O=C(O)c1cc(NS(=O)(=O)c2ccc(Cl)s2)ccc1N1CCOCC1	94.51
COc1cncc(N2CCN(Cc3ccncc3Cl)CC2)n1	-15.95
CC(C)S(=O)(=O)CC(=O)N1CCCC(n2ccnc2)C1 (stereo not drawn)	0.06667
O=C(O)C(F)(F)F.O=C1NC(c2ccccc2)=N[C@@]12CC[C@@H]1CN(CC3CC3)C[C@@H]12	1.711
O=C(NCC1CC1)c1cc2c(s1)CCN2C(=O)c1ccc(F)cc1	95.26
CN(Cc1ccc([S+](C)[O-])cc1)c1cncc(Cl)n1 (stereo not drawn)	-12.95

SMILES	Percent Effect [%]
CC(Nc1ccc(CN2CCCC2=O)cc1)c1ccc(C#N)cc1 (stereo not drawn)	3.244
C[C@@H]1CN(C(=O)c2ccc(=O)[nH]c2)CC[C@@]1(O)C1CCOCC1	-4.844
Cn1ccc(C(=O)NC2CCC23CCN(C(=O)c2ccnnc2)CC3)c1 (stereo not drawn)	9.055
Cc1nc(C(NC(=O)c2cc(C(C)C)[nH]n2)c2ccccc2)n[nH]1 (stereo not drawn)	-6.911
COc1ccc(OC)c(C(C)Nc2nc3c(C)nn(C)c3c(=O)n2C)c1 (stereo not drawn)	-10.12
Cc1[nH]c(-c2ccccc2)nc1C(=O)N1CC[C@H](CO)[C@@H](O)C1	5.886
c1cnn(CC2CN(CC3CCCCC3)CCO2)c1 (stereo not drawn)	102.2
Cc1noc(Cl)c1CCC(=O)N1CCC(CC(N)=O)CC1	-2.795
Cc1ncsc1CN1CC[C@](C)(O)[C@@H](Oc2cccc(F)c2)C1	111.6
CN1CCN(CC2CC2)C(=O)c2cnc(N3CCC(CO)CC3)nc21	85.31
CC(O)CCN(C)c1nc2ccccc2c(=O)[nH]1 (stereo not drawn)	20.77
CN(C)Cc1cnc2n1CCN(C(=O)NCc1ccccc1)CC2.O=C(O)C(F)(F)F	-3.612
Cc1ccc(C(=O)NCC2(O)CCOCC2)cc1Br	-13.19
CC(C)(C)c1nnc(CNc2c(F)cccc2-n2cccn2)o1	-0.1409
O=C(c1cccnc1)N1CC(S(=O)(=O)c2ccc(Cl)cc2)C1	139.6
O=C(CN1CCCCC1Cn1cncn1)NCCC1=CCCCC1 (stereo not drawn)	-14.45
O=C(NC1CCS(=O)(=O)C1)c1ccccc1SCc1cscn1 (stereo not drawn)	-4.386
CCN1CC(C(=O)NCCCc2nc(C)c(C)s2)CC1=O (stereo not drawn)	-10.95
Cc1c(C(=O)NC2CCCOc3cc(Cl)ccc32)cnn1C (stereo not drawn)	96.08
O=C(O)C(F)(F)F.O=C(O)C(F)(F)F.O=C1CCC2(CCCN(Cc3nccs3)C2)N1CC1CC1 (stereo not drawn)	-83.2
COc1c(CNCc2ccc(C(=O)NC3CC3)cc2)c(C)nn1C.Cl	-2.896
N#Cc1ccc(OC2CCN(C(=O)c3ccc4c(c3)OCO4)CC2)nc1	-4.84
CC(C)n1c2ccccc2c2c1cc(C(=O)NCCO)n2C(=O)N(C)C	98.19
O=C(NCCS(=O)(=O)N1CCc2ccccc21)c1c(O)cc(F)cc1F	11.09
CN(C)c1nccc(-c2cnc(N(C)C)[nH]c2=O)n1	117.9
COC(CNC(=O)c1cn(C)nn1)c1ccc(C)s1 (stereo not drawn)	-8.016
